Reference: ChEMBL document CHEMBL1961873, “Compounds: GSK PKIS; Assays: Nanosyn kinase panel” (2012)
Where “and” joins values, the source holds several entries; their conditions need not be identical. Equal values may be shown once.

What was measured:
[1] = target: Tyrosine-protein kinase receptor UFO (Homo sapiens) (UniProt P30530); details: at 1 µM
[2] = target: Tyrosine-protein kinase Blk (Homo sapiens) (UniProt P51451); details: at 0.1 µM
[3] = target: Tyrosine-protein kinase Blk (Homo sapiens) (UniProt P51451); details: at 1 µM
[4] = target: T1, Cytoplasmic tyrosine-protein kinase BMX (Homo sapiens) (UniProt P51813); details: at 0.1 µM
T1 sequence (whole entry): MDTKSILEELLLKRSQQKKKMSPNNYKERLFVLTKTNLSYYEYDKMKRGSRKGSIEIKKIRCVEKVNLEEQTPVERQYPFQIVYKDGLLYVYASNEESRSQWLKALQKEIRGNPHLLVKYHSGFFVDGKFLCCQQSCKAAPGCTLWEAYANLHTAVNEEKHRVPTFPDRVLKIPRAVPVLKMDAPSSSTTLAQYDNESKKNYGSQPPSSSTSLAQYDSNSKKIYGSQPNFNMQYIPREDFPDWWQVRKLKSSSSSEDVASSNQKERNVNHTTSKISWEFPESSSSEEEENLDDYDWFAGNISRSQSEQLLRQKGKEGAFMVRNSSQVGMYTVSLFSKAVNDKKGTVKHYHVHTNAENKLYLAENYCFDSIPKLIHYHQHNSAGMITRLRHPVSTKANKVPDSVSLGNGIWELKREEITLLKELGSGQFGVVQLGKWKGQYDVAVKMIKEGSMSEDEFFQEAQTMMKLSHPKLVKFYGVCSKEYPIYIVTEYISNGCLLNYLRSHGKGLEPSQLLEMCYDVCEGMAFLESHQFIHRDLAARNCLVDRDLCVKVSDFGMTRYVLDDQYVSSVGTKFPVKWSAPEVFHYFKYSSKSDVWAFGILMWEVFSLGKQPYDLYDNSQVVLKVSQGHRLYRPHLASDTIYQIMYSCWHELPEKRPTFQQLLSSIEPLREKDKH

[5] = target: T1, Cytoplasmic tyrosine-protein kinase BMX (Homo sapiens); details: at 1 µM
[6] = target: Protein-tyrosine kinase 6 (Homo sapiens) (UniProt Q13882); details: at 0.1 µM
[7] = target: Protein-tyrosine kinase 6 (Homo sapiens) (UniProt Q13882); details: at 1 µM
[8] = target: Tyrosine-protein kinase BTK (Homo sapiens) (UniProt Q06187); details: at 0.1 µM
[9] = target: Tyrosine-protein kinase BTK (Homo sapiens) (UniProt Q06187); details: at 1 µM
[10] = target: Tyrosine-protein kinase CSK (Homo sapiens) (UniProt P41240); details: at 0.1 µM
[11] = target: Tyrosine-protein kinase CSK (Homo sapiens) (UniProt P41240); details: at 1 µM
[12] = target: T2, Discoidin domain-containing receptor 2 (Homo sapiens) (UniProt Q16832); details: at 0.1 µM
T2 sequence (whole entry): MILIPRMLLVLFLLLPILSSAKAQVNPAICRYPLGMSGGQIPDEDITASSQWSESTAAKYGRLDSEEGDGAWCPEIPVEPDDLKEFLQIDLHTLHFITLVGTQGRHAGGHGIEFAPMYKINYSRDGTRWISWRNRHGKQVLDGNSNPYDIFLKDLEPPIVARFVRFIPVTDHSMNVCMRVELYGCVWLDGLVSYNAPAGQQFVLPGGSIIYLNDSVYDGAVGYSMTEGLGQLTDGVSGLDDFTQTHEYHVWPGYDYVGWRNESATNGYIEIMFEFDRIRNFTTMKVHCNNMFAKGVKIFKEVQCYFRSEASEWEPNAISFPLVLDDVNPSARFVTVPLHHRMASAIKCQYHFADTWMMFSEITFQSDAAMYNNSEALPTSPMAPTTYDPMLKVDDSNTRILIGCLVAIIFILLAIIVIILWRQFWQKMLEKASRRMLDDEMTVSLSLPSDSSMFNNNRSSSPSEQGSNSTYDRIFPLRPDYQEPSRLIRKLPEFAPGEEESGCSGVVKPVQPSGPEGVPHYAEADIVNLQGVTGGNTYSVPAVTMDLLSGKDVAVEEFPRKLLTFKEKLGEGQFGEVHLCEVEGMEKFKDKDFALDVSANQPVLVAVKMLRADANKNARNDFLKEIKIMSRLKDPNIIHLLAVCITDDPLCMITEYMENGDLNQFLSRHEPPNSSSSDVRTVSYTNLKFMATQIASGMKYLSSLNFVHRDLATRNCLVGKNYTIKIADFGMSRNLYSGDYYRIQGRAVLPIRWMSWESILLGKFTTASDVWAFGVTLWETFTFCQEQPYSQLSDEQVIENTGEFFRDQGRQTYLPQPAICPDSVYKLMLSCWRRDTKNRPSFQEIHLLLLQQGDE

[13] = target: T2, Discoidin domain-containing receptor 2 (Homo sapiens); details: at 1 µM
[14] = target: Epidermal growth factor receptor (Homo sapiens) (UniProt P00533); details: at 0.1 µM
[15] = target: Epidermal growth factor receptor (Homo sapiens) (UniProt P00533); details: at 1 µM
[16] = tested on: Epidermal growth factor receptor (Homo sapiens), P00533 [L858R]; details: at 0.1 µM
[17] = tested on: Epidermal growth factor receptor (Homo sapiens), P00533 [L858R]; details: at 1 µM
[18] = tested on: Epidermal growth factor receptor (Homo sapiens), P00533 [L861Q]; details: at 0.1 µM
[19] = tested on: Epidermal growth factor receptor (Homo sapiens), P00533 [L861Q]; details: at 1 µM
[20] = tested on: Epidermal growth factor receptor (Homo sapiens), P00533 [T790M]; details: at 0.1 µM

Protein-tyrosine kinase 6 (Homo sapiens), sequence (Q13882 whole entry, looked up): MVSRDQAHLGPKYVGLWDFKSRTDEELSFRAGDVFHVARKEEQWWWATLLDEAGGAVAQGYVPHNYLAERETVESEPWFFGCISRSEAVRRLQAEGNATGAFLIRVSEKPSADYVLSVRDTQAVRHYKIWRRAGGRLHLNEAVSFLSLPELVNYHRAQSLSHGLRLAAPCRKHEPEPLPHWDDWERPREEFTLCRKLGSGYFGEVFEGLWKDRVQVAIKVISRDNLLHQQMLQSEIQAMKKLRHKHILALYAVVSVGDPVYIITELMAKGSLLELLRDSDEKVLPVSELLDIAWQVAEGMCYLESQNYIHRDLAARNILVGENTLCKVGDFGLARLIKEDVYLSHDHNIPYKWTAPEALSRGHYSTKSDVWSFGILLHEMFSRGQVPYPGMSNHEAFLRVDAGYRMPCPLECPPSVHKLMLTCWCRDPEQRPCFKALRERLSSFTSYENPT
Tyrosine-protein kinase CSK (Homo sapiens), sequence (P41240 2-450 limits assumed): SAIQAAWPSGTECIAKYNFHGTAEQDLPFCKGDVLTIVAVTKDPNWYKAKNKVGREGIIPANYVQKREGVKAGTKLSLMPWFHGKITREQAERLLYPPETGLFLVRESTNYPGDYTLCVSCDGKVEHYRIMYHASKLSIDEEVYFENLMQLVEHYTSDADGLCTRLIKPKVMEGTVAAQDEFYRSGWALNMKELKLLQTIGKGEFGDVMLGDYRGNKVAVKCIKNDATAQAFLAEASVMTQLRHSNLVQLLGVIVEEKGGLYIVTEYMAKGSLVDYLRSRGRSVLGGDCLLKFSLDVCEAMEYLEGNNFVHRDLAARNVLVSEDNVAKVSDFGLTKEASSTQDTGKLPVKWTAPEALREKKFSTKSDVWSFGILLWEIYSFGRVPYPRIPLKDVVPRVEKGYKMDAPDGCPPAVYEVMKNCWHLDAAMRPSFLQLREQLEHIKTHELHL
Epidermal growth factor receptor (Homo sapiens), sequence (P00533 whole entry): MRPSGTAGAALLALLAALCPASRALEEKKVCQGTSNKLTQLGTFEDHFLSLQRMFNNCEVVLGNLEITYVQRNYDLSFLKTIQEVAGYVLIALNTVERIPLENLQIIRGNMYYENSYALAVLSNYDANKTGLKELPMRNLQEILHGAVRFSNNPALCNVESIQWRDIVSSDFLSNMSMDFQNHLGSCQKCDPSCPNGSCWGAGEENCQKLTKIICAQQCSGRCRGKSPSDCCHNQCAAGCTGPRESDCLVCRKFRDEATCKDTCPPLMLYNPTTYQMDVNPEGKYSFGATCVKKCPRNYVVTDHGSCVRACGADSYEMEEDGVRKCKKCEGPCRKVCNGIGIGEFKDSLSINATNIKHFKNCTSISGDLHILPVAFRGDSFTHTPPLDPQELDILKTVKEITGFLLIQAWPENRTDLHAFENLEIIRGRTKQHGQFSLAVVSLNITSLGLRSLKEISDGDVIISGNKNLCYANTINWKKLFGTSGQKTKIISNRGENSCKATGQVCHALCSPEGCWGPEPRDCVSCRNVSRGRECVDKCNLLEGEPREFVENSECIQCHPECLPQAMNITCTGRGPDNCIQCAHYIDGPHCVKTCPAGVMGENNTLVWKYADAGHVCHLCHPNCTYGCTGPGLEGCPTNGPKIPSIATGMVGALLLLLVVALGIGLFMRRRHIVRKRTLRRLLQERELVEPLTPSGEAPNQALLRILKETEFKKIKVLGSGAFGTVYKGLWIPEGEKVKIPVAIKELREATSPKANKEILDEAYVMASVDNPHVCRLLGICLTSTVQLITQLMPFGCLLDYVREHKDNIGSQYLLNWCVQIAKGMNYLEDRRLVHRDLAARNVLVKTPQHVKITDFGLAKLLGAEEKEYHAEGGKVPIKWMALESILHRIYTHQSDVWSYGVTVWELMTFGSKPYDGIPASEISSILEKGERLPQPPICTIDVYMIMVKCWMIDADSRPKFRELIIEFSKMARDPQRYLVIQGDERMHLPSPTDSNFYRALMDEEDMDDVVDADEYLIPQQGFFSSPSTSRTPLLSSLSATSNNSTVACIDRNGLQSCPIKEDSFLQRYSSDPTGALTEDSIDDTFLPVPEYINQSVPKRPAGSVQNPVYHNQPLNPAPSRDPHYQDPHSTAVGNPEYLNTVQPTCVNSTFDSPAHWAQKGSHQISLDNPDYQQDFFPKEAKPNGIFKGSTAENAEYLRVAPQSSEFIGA
Tyrosine-protein kinase BTK (Homo sapiens), sequence (Q06187 whole entry): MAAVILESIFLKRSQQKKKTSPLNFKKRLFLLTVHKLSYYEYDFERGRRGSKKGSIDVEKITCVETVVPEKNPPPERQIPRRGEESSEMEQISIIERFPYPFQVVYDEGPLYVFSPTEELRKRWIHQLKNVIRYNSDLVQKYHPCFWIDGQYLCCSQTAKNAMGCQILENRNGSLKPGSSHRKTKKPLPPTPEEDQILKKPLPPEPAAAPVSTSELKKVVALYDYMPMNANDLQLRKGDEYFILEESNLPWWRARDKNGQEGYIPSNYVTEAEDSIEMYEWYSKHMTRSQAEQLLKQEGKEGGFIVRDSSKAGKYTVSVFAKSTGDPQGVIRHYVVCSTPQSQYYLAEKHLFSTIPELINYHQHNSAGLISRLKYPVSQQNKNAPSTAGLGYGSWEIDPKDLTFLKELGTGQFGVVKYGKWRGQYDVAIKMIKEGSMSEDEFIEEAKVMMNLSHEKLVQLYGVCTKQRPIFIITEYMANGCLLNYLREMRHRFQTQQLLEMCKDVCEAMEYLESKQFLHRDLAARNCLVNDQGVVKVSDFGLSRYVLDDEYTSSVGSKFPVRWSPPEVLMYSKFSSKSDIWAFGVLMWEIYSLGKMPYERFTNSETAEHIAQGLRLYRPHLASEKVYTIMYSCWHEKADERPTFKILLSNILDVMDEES
Epidermal growth factor receptor (Homo sapiens), P00533 [L861Q], sequence (P00533 whole entry L861Q): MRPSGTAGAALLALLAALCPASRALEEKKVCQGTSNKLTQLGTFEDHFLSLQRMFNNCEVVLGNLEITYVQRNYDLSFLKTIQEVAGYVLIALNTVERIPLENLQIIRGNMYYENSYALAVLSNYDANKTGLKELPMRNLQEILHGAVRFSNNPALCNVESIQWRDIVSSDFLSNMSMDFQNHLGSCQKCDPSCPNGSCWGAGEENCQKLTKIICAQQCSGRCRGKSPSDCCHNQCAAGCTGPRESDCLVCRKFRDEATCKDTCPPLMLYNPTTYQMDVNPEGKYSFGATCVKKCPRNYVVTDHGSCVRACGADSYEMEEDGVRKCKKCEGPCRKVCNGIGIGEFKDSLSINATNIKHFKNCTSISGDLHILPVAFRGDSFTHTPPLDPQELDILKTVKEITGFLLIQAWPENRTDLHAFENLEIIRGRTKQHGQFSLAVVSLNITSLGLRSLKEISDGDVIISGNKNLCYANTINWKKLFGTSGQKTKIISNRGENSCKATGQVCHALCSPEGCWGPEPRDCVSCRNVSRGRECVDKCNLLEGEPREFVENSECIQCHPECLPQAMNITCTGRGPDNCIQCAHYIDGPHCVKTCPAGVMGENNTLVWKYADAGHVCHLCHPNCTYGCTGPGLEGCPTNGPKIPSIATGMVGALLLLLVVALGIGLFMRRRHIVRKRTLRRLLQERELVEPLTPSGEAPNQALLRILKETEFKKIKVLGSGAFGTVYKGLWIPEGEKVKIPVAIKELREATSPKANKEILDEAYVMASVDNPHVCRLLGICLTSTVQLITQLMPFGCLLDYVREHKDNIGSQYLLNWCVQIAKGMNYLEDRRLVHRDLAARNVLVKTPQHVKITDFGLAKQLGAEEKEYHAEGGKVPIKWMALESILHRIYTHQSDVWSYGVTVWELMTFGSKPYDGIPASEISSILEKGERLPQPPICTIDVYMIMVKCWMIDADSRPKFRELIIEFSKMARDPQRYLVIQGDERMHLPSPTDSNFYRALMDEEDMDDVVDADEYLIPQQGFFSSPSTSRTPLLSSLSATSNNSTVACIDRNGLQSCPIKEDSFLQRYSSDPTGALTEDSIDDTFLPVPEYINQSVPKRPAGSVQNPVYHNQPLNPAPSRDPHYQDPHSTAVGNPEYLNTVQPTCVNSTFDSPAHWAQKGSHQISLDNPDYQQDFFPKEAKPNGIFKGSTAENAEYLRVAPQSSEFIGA
Tyrosine-protein kinase receptor UFO (Homo sapiens), sequence (P30530 whole entry): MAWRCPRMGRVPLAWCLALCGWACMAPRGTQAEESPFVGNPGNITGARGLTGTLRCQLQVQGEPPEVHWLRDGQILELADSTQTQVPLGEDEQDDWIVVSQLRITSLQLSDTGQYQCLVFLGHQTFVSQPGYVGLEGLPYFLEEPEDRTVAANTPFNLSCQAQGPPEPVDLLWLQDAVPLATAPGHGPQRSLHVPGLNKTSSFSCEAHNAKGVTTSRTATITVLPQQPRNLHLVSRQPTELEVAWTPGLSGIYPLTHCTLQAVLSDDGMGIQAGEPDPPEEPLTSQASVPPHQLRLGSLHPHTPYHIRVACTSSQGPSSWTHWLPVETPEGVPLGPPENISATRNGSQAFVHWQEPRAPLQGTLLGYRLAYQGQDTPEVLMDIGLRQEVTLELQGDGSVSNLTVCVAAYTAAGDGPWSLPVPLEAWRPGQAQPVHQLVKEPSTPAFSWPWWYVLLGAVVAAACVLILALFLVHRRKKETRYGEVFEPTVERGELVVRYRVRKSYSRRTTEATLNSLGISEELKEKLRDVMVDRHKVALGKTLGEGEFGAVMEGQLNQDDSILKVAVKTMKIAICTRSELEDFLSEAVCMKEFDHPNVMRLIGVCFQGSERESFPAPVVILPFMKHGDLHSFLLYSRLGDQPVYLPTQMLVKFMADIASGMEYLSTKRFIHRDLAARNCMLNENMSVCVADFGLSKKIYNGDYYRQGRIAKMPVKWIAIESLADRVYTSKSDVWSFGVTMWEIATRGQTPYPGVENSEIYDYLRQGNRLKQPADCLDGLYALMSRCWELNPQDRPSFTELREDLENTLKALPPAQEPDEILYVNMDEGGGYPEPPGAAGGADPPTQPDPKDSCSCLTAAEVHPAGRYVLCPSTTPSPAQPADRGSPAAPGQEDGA

SMILES | inhibition [1] | inhibition [2] | inhibition [3] | inhibition [4] | inhibition [5] | inhibition [6] | inhibition [7] | inhibition [8] | inhibition [9] | inhibition [10] | inhibition [11] | inhibition [12] | inhibition [13] | inhibition [14] | inhibition [15] | inhibition [16] | inhibition [17] | inhibition [18] | inhibition [19] | inhibition [20]
O=C(Nc1n[nH]c2nnc(-c3cccnc3)cc12)C1CC1 | 1.65% | 0.58% | 2.68% | -0.2% | 0.81% | -0.91% | -0.57% | 0.26% | -0.1% | -1.49% | -1.56% | -0.82% | -1% | 0.34% | 1.5% | -2.25% | 2.57% | -1.02% | -0.99% | -0.29%
CC1(C)CC(n2cnc(-c3ccc(F)cc3)c2-c2ccnc(N)n2)CC(C)(C)N1 | 1.58% | 0.51% | 1.43% | -2.57% | 1.06% | -2.17% | 1.66% | -1.42% | -1.35% | -0.2% | -2.23% | 1.3% | -0.87% | 0.38% | -0.12% | -1.07% | 0.2% | -0.41% | -1% | -0.77%
COc1ccc2ncn(-c3cc(O[C@H](C)c4ccccc4C(F)(F)F)c(C(N)=O)s3)c2c1 | 1.8% | -0.74% | 2.3% | -0.1% | 1.93% | -0.2% | -0.61% | -0.76% | -0.74% | -1.23% | -2.18% | -0.82% | -2.22% | 0.37% | 2.93% | -1.19% | 1.03% | -0.87% | 0.54% | -1.45%
CC1=C(C(=O)Nc2ccc3[nH]nc(C)c3c2)C(c2ccc(C(F)(F)F)cc2)CC(=O)N1 (stereo not given) | -6.56% | 3.36% | 17% | -2.44% | 4.58% | 3.23% | 23.5% | 1.29% | 2.32% | 1.88% | 5.65% | 3.33% | 1.65% | 2.76% | 5.52% | 4.19% | 1.96% | 1.79% | 1.92% | 2.05%
Cc1ccc(-c2cc3c(NC(=O)C4CC4)ncnc3o2)cc1 | -1.05% | 3.18% | 12.7% | -1.26% | 7.57% | 4% | 8.16% | 0.73% | 1.92% | 2.33% | 2.78% | 0.26% | 1.45% | 3.75% | 8.67% | 3.53% | 2.75% | 2.3% | 4.69% | 1.98%
CS(=O)(=O)CCNCc1ccc(-c2ccc3ncnc(Nc4ccc(OCc5cccc(C(F)(F)F)c5)cc4)c3c2)o1 | -5.12% | 2.51% | 6.32% | 3.21% | 6.44% | 2.67% | 3.19% | -2.4% | 0.46% | 2.05% | 3.02% | 0.91% | 2.9% | 15.5% | 58.8% | 6.17% | 26.7% | 14.4% | 34.4% | 0.24%
CCN1CCC(C(=O)Nc2n[nH]c3nnc(-c4cccc(F)c4F)cc23)CC1 | 2.22% | 0.62% | 2.33% | -0.1% | 1.04% | -0.63% | -0.63% | 0% | -0.5% | 2.49% | -0.26% | 1.13% | 1.17% | 1.21% | 2.27% | -0.75% | 1.38% | -0.05% | -0.76% | -1.59%
COc1c(C(N)=O)cc(-c2ccc(Cl)cc2)cc1-c1ccc(S(N)(=O)=O)cc1 | -6.03% | 1.95% | 3.34% | 4.08% | 6.04% | 3.21% | 4.09% | -1.27% | -0.85% | 3.55% | 4.45% | 1.62% | 2.64% | 1.55% | 2.79% | 2.2% | 8.48% | 2.27% | 5.74% | 1.41%
CS(=O)(=O)CCNCc1ccc(-c2ccc3ncnc(Nc4ccc(OCc5ccccc5)cc4)c3c2)o1 | -1.88% | 3.85% | 14.1% | 3.59% | 8.85% | 2.05% | 13.7% | 0.51% | 6.4% | 5.85% | 9.28% | 1.74% | 2.07% | 83.8% | 94.1% | 31.4% | 71.2% | 33% | 55.7% | 4.15%
CN1CCC(C(=O)Nc2n[nH]c3nc(-c4ccc(O)cc4)c(Br)cc23)CC1 | -2.51% and -3.39% | -0.49% and 1.32% | 0.8% and 4.39% | 4.12% and 2.58% | 3.63% and 4.39% | 4.15% and 1.12% | 9.38% and 6.4% | -3.39% and 0.29% | -2.64% and 0.46% | -0.63% | 7.63% and 4.28% | -0.34% and 1.94% | 0.35% and 3.34% | -1.4% and 2.45% | -1.83% and 5.5% | 3.81% and 2.33% | 5.88% and 4.98% | 2.69% and 0.43% | 2.01% and 1.22% | 2.13% and 0.11%
NS(=O)(=O)c1ccc(N/N=C2\C(=O)Nc3cccc(CCc4ccncc4)c32)cc1 | 0.32% | 4.33% | 10.4% | 3.67% | 4.79% | -0.69% | -1.07% | 0.17% | 0.16% | 1.04% | 0.36% | 1.26% | 1.42% | 4.28% | 6.81% | -0.53% | 3.04% | -0.31% | 0.15% | 0.27%
COc1cc(N2CCN(C(C)C)CC2)ccc1Nc1nc(Nc2cccc(F)c2C(=O)O)c2cc[nH]c2n1 | 37.3% | 2.92% | 4.31% | 2.19% | 4.13% | 4.63% | 8.17% | -0.37% | 0.06% | 5.06% | 7.02% | 1.68% | 1.98% | 0.15% | 3.33% | 4.84% | 12.6% | 4.97% | 5.54% | 6.09%
CNC(=O)c1sc(-n2cnc3cc(OC)c(OC)cc32)cc1OCc1ccccc1C(F)(F)F | -2.36% | 3.39% | 7.51% | 4.57% | 2.17% | 0.08% | 2.98% | 0.62% | 3.2% | 3.42% | 7.18% | 2.3% | 2.7% | -0.83% | 2.09% | 0.74% | -0.13% | 1.16% | 1.23% | 0.64%
